Screening results deposited in PubChem by The Scripps Research Institute Molecular Screening Center.
MBD2 DNA inh – inhibitors of MBD2 binding to methylated DNA, primary screen, biochemical, TR-FRET, DNA-binding domain, human; Methyl-CpG-binding domain protein 2 (Homo sapiens), Q9UBB5; MBD2 binding to methylated oligonucleotide; inhibition, % at 4.4 µM; 370,000 tested, 0.31% active; AID 686964, 2013; in the data active = inhibition above about 13%
Target sequence (Q9UBB5 whole entry, looked up, the tested form may be a part): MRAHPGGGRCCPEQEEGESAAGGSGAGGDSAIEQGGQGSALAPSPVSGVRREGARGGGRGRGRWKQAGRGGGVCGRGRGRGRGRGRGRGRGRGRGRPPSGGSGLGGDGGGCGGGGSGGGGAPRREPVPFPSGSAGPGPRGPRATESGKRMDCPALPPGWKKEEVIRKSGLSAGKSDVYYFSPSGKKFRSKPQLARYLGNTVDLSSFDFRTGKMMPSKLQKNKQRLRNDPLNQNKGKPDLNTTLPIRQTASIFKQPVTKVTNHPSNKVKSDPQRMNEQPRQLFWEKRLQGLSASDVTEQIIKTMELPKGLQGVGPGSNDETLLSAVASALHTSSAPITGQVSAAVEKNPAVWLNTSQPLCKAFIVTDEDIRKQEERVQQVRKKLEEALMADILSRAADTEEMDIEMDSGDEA
UHRF1 MBD2 ctr – UHRF1 methylated DNA binding inhibitors, primary screen, counter-screen for MBD2 inhibitor project, biochemical, TR-FRET, human UHRF1, single concentration; inhibition, % at 4.4 µM; UHRF1 binding to methylated oligo; 370,000 tested, 0.75% active; in the data active = inhibition above about 21%;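 also: UHRF1 SRA domain binding a hemimethylated CpG hairpin DNA probe; 0% = median of test compound wells and 100% = reference inhibitor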
rCAG RNA binder – binders of r(CAG) RNA repeats, primary screen, biochemical, fluorescence; r(CAG) RNA repeat, TO-PRO-1 dye displacement fluorescence; inhibition, % at 3 µM; 370,000 tested, 1.3% active; AID 651821, 2012;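 active = inhibition above the plate cutoff, the mean of all test compounds on that plate plus 3 SD, cut at about 35% in these data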;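 also: 0% = DMSO alone and 100% = 100 µM mitoxantrone as full dye displacement; higher means more dye released from RNA so lower well fluorescence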
PRMT1 inh – PRMT1 methyltransferase inhibitors, primary screen, biochemical, fluorescence polarization; Protein arginine N-methyltransferase 1 (Homo sapiens), Q99873; 370,000 tested, 1.3% active; recombinant PRMT1, activity-based probe fluorescence polarization; inhibition, % at 2.79 µM;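 active = inhibition above about 21% made by adding two undisclosed values, limit read from the data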
LEDGF integ inh – blockers of LEDGF/p75-dependent integrase strand transfer – biochemical, TR-FRET, high throughput, primary screen; HIV-1 integrase (with human LEDGF/p75); TR-FRET IN-LEDGF/p75 DNA integration, Eu/Cy5; inhibition, % at 3.7 µM; 370,000 tested, 0.64% active;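 active = inhibition above the screen-wide mean plus 3 SD, cut at about 13% in these data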;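 also: signal is the Cy5 over europium emission ratio at 671 and 618 nm; 0% = plate median of compound wells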
ABHD5 PLIN5 PPI – ABHD5-PLIN5 interaction inhibitors, primary screen, cell lysate, split luciferase complementation, luminescence. Split G. princeps luciferase complementation, 4 h. AID 602281, 2012. inhibition, % at 4 µM. 360,000 tested, 0.78% active;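 active = inhibition above the mean inhibition across every tested compound plus 3 SD, cut at about 22% in these data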;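 also: 0% = DMSO only wells and the 100% control is not disclosed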
ABHD5-PLIN5 conf – ABHD5-PLIN5 interaction inhibitors, confirmation, biochemical, luminescence | shares compounds with ABHD5 PLIN5 PPI | inhibition, % at 4 µM | 2,200 tested, 67% active | AID 651612, 2012; in the data active = inhibition above about 23%;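 also: 0% = DMSO vehicle wells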
HNF4 counter – HNF4 dimerization inhibitors, counter-screen for ABHD5-PLIN5 interaction inhibitor project, biochemical, split-luciferase complementation, luminescence. shares compounds with ABHD5 PLIN5 PPI. inhibition, % at 4 µM. 2,200 tested, 77% active;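 active = mean inhibition across replicate wells exceeding the computed hit threshold, cut at about 13% in these data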;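 also: light from luciferase halves that rejoin when HNF4 fusion proteins dimerize; 0% = DMSO only wells and the 100% control is not given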
The depositor's hits bear a star. The list is not random: actives were taken first. Their share in the collection is about 4.1%.

How did CN(C)CCN(Cc1ccco1)c1ccccn1 do in these assays?
MBD2 DNA inh: 3; UHRF1 MBD2 ctr: 1; rCAG RNA binder: 0; PRMT1 inh: -5; LEDGF integ inh: 1; ABHD5 PLIN5 PPI: 46*; ABHD5-PLIN5 conf: 35*; HNF4 counter: 0

What do the screens show for `COCCCNC(=O)C[C@H]1C[C@H](C(=O)N2CCCCC2)[C@@]2(CCc3ccccc3)c3[nH]c4cc(-c5ccco5)ccc4c3CCN2C1=O`?
MBD2 DNA inh: -1; UHRF1 MBD2 ctr: 1; rCAG RNA binder: 11; PRMT1 inh: 4; LEDGF integ inh: 1; ABHD5 PLIN5 PPI: 28*; ABHD5-PLIN5 conf: 12; HNF4 counter: 26*

What do the screens show for `c1ccc(CC(Nc2cccnc2)c2ccccc2)cc1` (configuration not stated)?
MBD2 DNA inh: 3; UHRF1 MBD2 ctr: -7; rCAG RNA binder: -1; PRMT1 inh: 10; LEDGF integ inh: 3

What do the screens show for `CCOC(=O)c1cnc2c(C)cccc2c1NCc1ccco1`?
MBD2 DNA inh: 3; UHRF1 MBD2 ctr: 0; rCAG RNA binder: -3; PRMT1 inh: -1; LEDGF integ inh: -1; ABHD5 PLIN5 PPI: 24*; ABHD5-PLIN5 conf: 4; HNF4 counter: 8

Results for CN(C)C(=O)COc1ccc(C(=O)/C=C/c2cccnc2)cc1 ?
MBD2 DNA inh: 3; UHRF1 MBD2 ctr: -1; rCAG RNA binder: 0; PRMT1 inh: 4; LEDGF integ inh: 0; ABHD5 PLIN5 PPI: 28*; ABHD5-PLIN5 conf: 52*; HNF4 counter: 46*

How did COc1ccc(/C=C(/C(=O)c2cccs2)N2C=CC=CC2=C(C#N)C#N)cc1 do in these assays?
MBD2 DNA inh: -3; UHRF1 MBD2 ctr: 8; rCAG RNA binder: 4; PRMT1 inh: 6; LEDGF integ inh: 0; ABHD5 PLIN5 PPI: 33*; ABHD5-PLIN5 conf: 59*; HNF4 counter: 81*

What do the screens show for `Cc1ccccc1C(=O)NC1CCCCN(Cc2cccc(F)c2)C1=O` (configuration not stated)?
MBD2 DNA inh: -1; UHRF1 MBD2 ctr: 0; rCAG RNA binder: -1; PRMT1 inh: 3; LEDGF integ inh: 2

What do the screens show for `CCN(CC)C(=O)CC[C@H]1CC[C@]2(CCCN(C(=O)c3cccnc3)C2)O1`?
MBD2 DNA inh: 0; UHRF1 MBD2 ctr: 1; rCAG RNA binder: 0; PRMT1 inh: 0; LEDGF integ inh: 4

How did CN1C/C(=C/c2cccnc2)C(=O)/C(=C/c2cccnc2)C1 do in these assays?
MBD2 DNA inh: -3; UHRF1 MBD2 ctr: 1; rCAG RNA binder: -1; PRMT1 inh: -2; LEDGF integ inh: -1; ABHD5 PLIN5 PPI: 66*; ABHD5-PLIN5 conf: 100*; HNF4 counter: 92*

How did Cc1ccc(/C=N/n2c(-c3ccccc3)n[nH]c2=S)cc1 do in these assays?
MBD2 DNA inh: 3; UHRF1 MBD2 ctr: -1; rCAG RNA binder: 18; PRMT1 inh: 16; LEDGF integ inh: -5; ABHD5 PLIN5 PPI: -7

How did COc1ccc(CC(=O)Nc2ccc(C)cc2S(=O)(=O)N2CCOCC2)cc1OC do in these assays?
MBD2 DNA inh: 1; UHRF1 MBD2 ctr: 2; rCAG RNA binder: 1; PRMT1 inh: 1; LEDGF integ inh: -3

Results for Cc1ccc(-c2csc3ncn(-n4c(C)ccc4C)c(=O)c23)o1 ?
MBD2 DNA inh: -3; UHRF1 MBD2 ctr: -1; rCAG RNA binder: -2; PRMT1 inh: 24*; LEDGF integ inh: -1; ABHD5 PLIN5 PPI: 27*; ABHD5-PLIN5 conf: 6; HNF4 counter: 33*

How did Fc1cccc(Cn2ccc3ccc(-c4ccc5ccn(Cc6ccccc6)c5c4)cc32)c1 do in these assays?
MBD2 DNA inh: -3; UHRF1 MBD2 ctr: -1; rCAG RNA binder: 17; PRMT1 inh: 1; LEDGF integ inh: -1

What do the screens show for `COc1ccc(-c2csc(C(O)c3ccc(F)c(OC)c3)n2)cc1` (configuration not stated)?
MBD2 DNA inh: 2; UHRF1 MBD2 ctr: 0; rCAG RNA binder: 0; PRMT1 inh: -3; LEDGF integ inh: -4; ABHD5 PLIN5 PPI: 6

How did CCc1nnc(NS(=O)(=O)c2ccc(NC(=O)c3ccccc3)cc2)s1 do in these assays?
MBD2 DNA inh: -5; UHRF1 MBD2 ctr: -5; rCAG RNA binder: 9; PRMT1 inh: -1; LEDGF integ inh: -3; ABHD5 PLIN5 PPI: 0

How did Cc1cc(N2CCN(C(=O)OC(C)(C)C)C[C@H]2C)ccc1N1CCS(=O)(=O)CC1 do in these assays?
MBD2 DNA inh: 1; UHRF1 MBD2 ctr: 1; rCAG RNA binder: 3; PRMT1 inh: -4; LEDGF integ inh: 1

Results for CCSC1=NC(C)(C)C=C(/C=C/c2ccc(Cl)cc2Cl)N1 ?
MBD2 DNA inh: -2; UHRF1 MBD2 ctr: 2; rCAG RNA binder: 5; PRMT1 inh: 5; LEDGF integ inh: 4; ABHD5 PLIN5 PPI: 26*; ABHD5-PLIN5 conf: 32*; HNF4 counter: 33*

What do the screens show for `O=C(/C=C/Sc1ccccc1)c1ccccc1`?
MBD2 DNA inh: 1; UHRF1 MBD2 ctr: 0; rCAG RNA binder: -3; PRMT1 inh: 9; LEDGF integ inh: 2; ABHD5 PLIN5 PPI: 35*; ABHD5-PLIN5 conf: 61*; HNF4 counter: 47*

Results for O=C(C=Cc1cccs1)c1ccc(Cl)s1 ?
MBD2 DNA inh: -2; UHRF1 MBD2 ctr: 0; rCAG RNA binder: 5; PRMT1 inh: 1; LEDGF integ inh: -3; ABHD5 PLIN5 PPI: 24*; ABHD5-PLIN5 conf: 60*; HNF4 counter: 40*

What do the screens show for `COc1cccc(C(=O)Oc2cc3c4c(c2)C(C)=CC(C)(C)N4C(=O)C3=O)c1`?
MBD2 DNA inh: 8; UHRF1 MBD2 ctr: 6; rCAG RNA binder: -2; PRMT1 inh: 5; LEDGF integ inh: 1; ABHD5 PLIN5 PPI: 33*; ABHD5-PLIN5 conf: 43*; HNF4 counter: 46*

How did Cn1c(=O)c(=O)n(C)c2cc([N+](=O)[O-])c([N+](=O)[O-])cc21 do in these assays?
MBD2 DNA inh: 5; UHRF1 MBD2 ctr: 5; rCAG RNA binder: -1; PRMT1 inh: 6; LEDGF integ inh: -3; ABHD5 PLIN5 PPI: 100*; ABHD5-PLIN5 conf: 2; HNF4 counter: 4
